According to PubChem BioAssay (NCI):
This is part of a sample that, as a whole, favours compounds with a hit. Of some 83,000 tested, about 20% had one in any assay.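 In brief: 96-well plates, 48 h treatment, single concentration, percent growth endpoint.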 Unmarked numbers belong to inactive results. Calls of active or inactive are those of the source. Rule for the calls: active = growth percent below 10; inactive = the rest.

What was measured:
Experiment in all cases: NCI-60 one-dose screen, 48 h (100 = growth as untreated, 0 = no growth, -100 = all killed)
Details in all cases: 10 µM unless noted
DU-145 prostate = system: DU-145 prostate
K-562 leukemia = system: K-562 leukemia
MALME-3M melanoma = system: MALME-3M melanoma
MDA-MB-231 breast = system: MDA-MB-231 breast
RXF 393 renal = system: RXF 393 renal
SF-268 CNS = system: SF-268 CNS
SF-295 CNS = system: SF-295 CNS
SF-539 CNS = system: SF-539 CNS
UACC-257 melanoma = system: UACC-257 melanoma
M14 melanoma = system: M14 melanoma

Structure (SMILES) | growth (DU-145 prostate) | growth (K-562 leukemia) | growth (MALME-3M melanoma) | growth (MDA-MB-231 breast) | growth (RXF 393 renal) | growth (SF-268 CNS) | growth (SF-295 CNS) | growth (SF-539 CNS) | growth (UACC-257 melanoma) | growth (M14 melanoma)
Brc1ccc(-c2nc3ccccc3s2)cc1 | 108% | 96.2% | 95.8% | 82.4% | 96% | 90% | 98% | 93.2% | 117% | 97.7%
Cc1ccc(S(=O)(=O)NC(CCC(=O)Nc2ccccc2)C(=O)Nc2ccccc2)cc1 (stereo not given) | 5.02% (active) | 3.93% (active) | -36.5% (active) | -30.1% (active) | -24.6% (active) | 8.46% (active) | -3.31% (active) | -75.6% (active) | -18.4% (active) | 3.93% (active)
NC(=O)c1c(Nc2ccccc2)nn2cc(-c3nc4ccccc4s3)c(N)nc12 | 107% | 93.1% | 96% | 84.7% | 102% | 95.6% | 98.7% | 95.3% | 118% | 93.5%
Nc1ccc(S(=O)(=O)c2ccc(NO)cc2)cc1 | 89.4% | 91.8% | 144% | 98.3% | 53.7% | 109% | 106% | 76.8% | 106% | 117%
N=C(c1ccccc1)N(Cc1ccccc1)Cc1ccccc1 | 111% | 76.2% | 93.8% | 79.6% | 85% | 103% | 59.2% | 103% | 94% | 78%
Cc1ccc(C(=O)Nc2ccc(CN3CCN(C)CC3)c(C(F)(F)F)c2)cc1C#Cc1cnc(N)c2ccc(C#N)cc12 | 43.1% | -25.5% (active) | -51.9% (active) | 11.2% | 30.4% | 45% | 61.8% | 51.8% | 45.6% | 8.81% (active)
O=C(N/N=C\c1ccc(Cl)cc1)C(=O)N/N=C\c1ccc(Cl)cc1 | 123% | 95.2% | 89.6% | 91.3% | 118% | 120% | 96.8% | 99.5% | 108% | 103%
N#Cc1c2ncccc2c2nnc3cc(Cl)c(Cl)cc3n12 | 89.2% | 91% | 79.6% | 67% | 116% | 90.6% | 105% | 97.1% | 95.3% | 100%
O=C(O)c1ccc(Br)nc1 | 100% | 100% | 94.2% | 100% | 105% | 95.4% | 96.9% | 97.7% | 88.3% | 101%
CCCCCCCCC/C(=N\NC(=O)c1ccncc1)c1ccc(O)c(O)c1O | 27.8% | 15.1% | 35.4% | 47.9% | 19.2% | 17.6% | 16.3% | 7.62% (active) | 8.98% (active) | 8.78% (active)
CCOC(=O)/C(C#N)=C(/CC)OCC | 106% | 89% | 92.6% | 107% | 114% | 93.1% | 101% | 113% | 99.9% | 95.5%
COc1ccc(-c2nnc(SCC(=O)Nc3ccc(C(=O)/C=C/c4cc(OC)c(OC)c(OC)c4)cc3)n2-c2ccccc2)cc1OC | -29.4% [100 µM] (active) | 31.4% [100 µM] | -33.4% [100 µM] (active) | -44.6% [100 µM] (active) | -24.7% [100 µM] (active) | -52.2% [100 µM] (active) | -86.2% [100 µM] (active) | 1.43% [100 µM] (active) | 22.1% [100 µM] | 1.87% [100 µM] (active)
CC[N+](C)(C)N | 118% | 103% | 112% | 106% | 94.3% | 110% | 104% | 109% | 110% | 107%
COc1cc(OC)cc(-c2ccc(-c3ccc(C(=N)N)cc3)s2)c1 | -90.6% (active) | -39.8% (active) | -80.7% (active) | -77% (active) | -94.3% (active) | -72.2% (active) | -88.4% (active) | -88.7% (active) | -58% (active) | -90.5% (active)
